# Source: PubChem BioAssay (National Center for Advancing Translational Sciences (NCATS))
# Hits are enriched below; roughly 7.5% of the tested compounds scored in any of these assays.
# SMN2 splice enh – SMN2 splice variant enhancement; HEK293 SMN2-luciferase splicing reporter, luminescence, 30-36 h; Potency, µM (highest dose often 46.1 µM), inactives show top-dose activity change, positive = activation, usual class: activators; 210,000 compounds, 2.8% hits; AID 1458; note: % of control where 0% means no effect; nearly all actives have a fitted effect of over 55% in size
#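 HEK293 cells carry an SMN2 minigene-luciferase reporter in which exon 7 inclusion puts luciferase in frame. Cells were seeded at 2000 cells/well, attached for 10-12 hours, then exposed to compounds for 30-36 hours at 37C before ONE-Glo luminescence.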
# NPC1 prom act – NPC1 promoter activation; Huh7 NPC1 promoter luciferase reporter, 24 h; Potency, µM (highest dose often 9.22 µM), for inactives: at the highest dose activation, most hits filed as activators; 320,000 compounds, 2.4% hits; AID 485313; note: % of control where 0% means no effect; nearly all actives have a fitted effect of over 60% in size
#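 Compounds in DMSO were transferred onto Huh7 NPC1-luciferase reporter cells pre-incubated 2 h; after 24 h at 37 °C, Amplite reagent was dispensed and luminescence recorded 10 min later.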
# Rab9 prom act – activators of Rab9 promoter; 320,000 compounds, 2.8% hits; Potency, µM (series often up to 9.22 µM), inactives show at the highest dose activation, negative = inhibition, actives largely listed as activators; AID 485297; Huh7 Rab9 promoter-luciferase reporter, luminescence, 24 h; note: % of control where 0% means no effect; nearly all actives have a fitted effect of over 60% in size
#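 Quantitative HTS format; Huh7 Rab9-luciferase reporter cells (1500/well) receive compound 2 h post-plating, incubate 24 h at 37 °C, then get luciferase reagent for 10 min before luminescence reading.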
# ELG1 genotoxic – inducers of genotoxicity in HEK293T ELG1-luciferase cells; Potency, µM (series often up to 46 µM), for the others: at the top dose activity change, positive = activation, hits mostly activators; AID 504466; 330,000 compounds, 1.3% hits; HEK293T ELG1-luciferase reporter, luminescence, 16 h; note: % of control where 0% means no effect; nearly all actives have a fitted effect of over 60% in size
#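 Reporter readout depends on ELG1 protein level, which increases with genetic stress. After 16 hr compound exposure at 37 °C, luciferase activity was quantified using ONE-Glo.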
# FLuc counter – counter-screen for miR-21 project: firefly luciferase inhibitors or activators; P08659; purified FLuc, Km substrates, luminescence inhibition; Potency, µM (highest dose often 57.5 µM), inactives show at the top dose activity change, negative = inhibition, usual class: inhibitors; 360,000 compounds, 6.9% hits; AID 588342;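 note: plate controls were vehicle for no effect and reference inhibitor for full effect; nearly all actives have a fitted effect of over 55% in size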
# Target sequence (P08659 whole entry, looked up): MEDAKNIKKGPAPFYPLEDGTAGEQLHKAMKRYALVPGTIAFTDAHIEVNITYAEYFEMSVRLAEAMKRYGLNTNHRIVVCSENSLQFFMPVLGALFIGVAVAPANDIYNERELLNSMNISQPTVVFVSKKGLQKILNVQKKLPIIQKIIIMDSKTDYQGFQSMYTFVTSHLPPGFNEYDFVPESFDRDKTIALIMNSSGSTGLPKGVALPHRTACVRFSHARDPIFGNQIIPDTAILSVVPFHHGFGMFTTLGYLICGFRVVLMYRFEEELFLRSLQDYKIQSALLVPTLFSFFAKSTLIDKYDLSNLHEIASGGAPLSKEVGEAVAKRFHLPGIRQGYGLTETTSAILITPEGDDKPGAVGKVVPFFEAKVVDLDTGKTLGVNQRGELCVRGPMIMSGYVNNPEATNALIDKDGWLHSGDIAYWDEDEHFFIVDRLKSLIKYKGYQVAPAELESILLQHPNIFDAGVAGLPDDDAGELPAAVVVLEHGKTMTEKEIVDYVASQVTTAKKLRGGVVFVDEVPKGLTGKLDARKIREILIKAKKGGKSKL
#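 Purified P. pyralis luciferase (10nM final) with 10uM D-luciferin and 10uM ATP (Km levels) in 50mM Tris acetate pH 7.5, 10mM Mg acetate, 0.01% Tween-20, 0.05% BSA; qHTS 6-point titration, ~60 µM downward; luminescence read.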
# * = called active by the depositor; ? = inconclusive; nt = no result given; [ ] = another dose, or the depositor's remark. Calls come from the whole dose curve; as a rule, active = well fitted curve in the direction sought with a large enough effect; inconclusive = small, poorly fitted or top-dose-only effect, or another doubt; inactive = no such curve, though single readings can be large; an effect the other way counts as inactive or inconclusive. Potency is the fitted concentration of half-maximal effect.
SMILES,SMN2 splice enh,NPC1 prom act,Rab9 prom act,ELG1 genotoxic,FLuc counter
O=C(CSc1n[nH]c(=O)n1Cc1ccco1)c1ccc2c(c1)OCCO2,nt,28.6%,?,?,15.1µM*
CCc1nnc(NC(=O)C2CC(=O)N(CCc3ccccc3)C2)s1 (configuration not stated),1.1%,0.0%,8.9%,1.0%,-2.1%
NC(N)=Nc1nc2cc([N+](=O)[O-])ccc2o1,nt,-1.3%,8.9%,10.2%,?
COc1nc2cc(C)ccc2cc1-c1noc(-c2cccnc2)n1,-8.3%,5.5%,0.6%,-0.4%,2.4%
COc1cc(-c2nc3cnccn3c2Nc2ccc(C(C)C)cc2)ccc1O,-9.4%,-1.7%,-1.6%,14.5%,-0.7%
COc1ccc(C(=O)/C=C/c2ccc(O)cc2)cc1,nt,-3.1%,3.4%,6.8%,8.49µM*
COc1cccc(/C=C/C(=O)Oc2ccc(C(=O)c3ccc(F)cc3)cc2)c1,9.6%,-1.5%,-4.1%,1.8%,-9.7%
O=C(OCc1ccc(F)cc1)c1cccnc1Cl,nt,-2.5%,-0.5%,0.5%,-1.5%
CCOC(=O)CNC(=O)c1sc(NC(=O)c2ccccc2F)nc1C,nt,?,?,9.2µM*,10.7µM*
Brc1c(-c2ccccc2)nc2n1Cc1ccccc1-2,nt,?,3.98µM*,18.3µM*,0.849µM*
Cc1ccc2c(COC(=O)C3=COCCO3)cc(=O)oc2c1,?,3.16µM*,0.794µM*,1.84µM*,0.849µM*
CS(=O)(=O)c1ccc2nc(NC(=O)c3ccccc3Cl)sc2c1,nt,20.4%,20.6%,11.4%,16.9µM*
O=C(/C=C/Nc1ccc(Br)cn1)c1cccc(OC(F)F)c1,nt,2.82µM*,2.24µM*,?,2.69µM*
COc1ccccc1CN=C1Nc2ccccc2CS1,?,?,?,12.8%,23.9µM*
O=C(Nc1ccc2c(c1)CCC2)C1CCCN(c2ncccn2)C1 (configuration not stated),12.6µM*,3.98µM*,?,?,5.36µM*
O=C(NCCSc1ccccc1)c1ccccc1,11.2µM*,2.51µM*,2.51µM*,?,?
CC(C)C(=O)Nc1nc2cc3c(cc2s1)OCCO3,nt,0.891µM*,0.501µM*,?,2.39µM*
COC(=O)c1c(NC(=O)COc2c(C)cccc2C)sc2c1CCCC2,-12.5%,nt,nt,nt,2.1%
CC1CCCN(C(=O)COC(=O)c2n[nH]c3ccccc23)C1 (configuration not stated),25.5%,?,?,23.1µM*,16.9µM*
COc1ccc(-c2cccc(NS(=O)(=O)c3ccc(NC(C)=O)cc3)c2)nn1,nt,nt,nt,nt,-10.8%
COC(=O)[C@H](CC(C)C)N(Cc1ccccc1)S(=O)(=O)N(Cc1ccccc1)[C@@H](CC(C)C)C(=O)OC,nt,nt,nt,-0.2%,nt
CCOC(=O)c1cnc2c(Cl)cc(Cl)cc2c1Nc1cc(C(=O)O)ccc1C,-6.7%,nt,nt,nt,12µM*
O=[N+]([O-])c1cccnc1Oc1ccc(OCc2ccccc2)cc1,nt,?,?,?,16.9µM*
O=C(Nc1ccc(NC(=O)c2cccs2)c(Cl)c1)c1cccs1,nt,?,?,?,16.9µM*
CC(OC(=O)C1CC(=O)N(Cc2ccco2)C1)C(=O)Nc1cccc(C#N)c1 (configuration not stated),nt,-0.8%,1.9%,0.6%,-1.1%
SMILES,SMN2 splice enh,NPC1 prom act,Rab9 prom act,ELG1 genotoxic,FLuc counter
O=C(Nc1nccs1)c1ccc(COc2ccc(F)cc2)o1,14.8%,?,?,3.3%,15.1µM*
O=c1/c(=C\c2cccnc2)sc2nc3ccccc3n12,?,-5.4%,-1.8%,?,-16.0%[2.3 µM]
Cc1ccc(NC(=O)c2nc[nH]c2C(=O)N2CCN(C(=O)OC(C)(C)C)CC2)cc1,nt,-3.3%,-0.3%,-6.0%,1.0%
CC(=O)c1cccc(NC(=S)NC(=O)c2cccc(Cl)c2)c1,?,?,3.55µM*,?,21.3µM*
CCOc1ccc(C(=O)CCC(=O)O)cc1,13.8%,-4.1%,5.1%,0.9%,2.9%
CCOC(=O)/C(C#N)=C/c1ccc(OC)c(OC)c1,nt,-3.6%,-0.8%,-1.0%,1.5%[2.3 µM]
CC(C)(C)n1ncc2c(=O)n(CC(=O)NC3CCCCC3)cnc21,24.8%,?,?,?,?
CNC(=O)c1ccc(-c2ccc(Cl)c(Cl)c2)s1,26.3%,19.1%,?,?,?
C/C(=N\Nc1nc2ccccc2[nH]1)c1cc2ccccc2o1,12.6µM*,16.2%,?,?,2.39µM*
COc1cccc(C(=O)Nc2sc3c(c2C#N)CCN(C(C)=O)C3)c1,-26.5%,-27.4%,0.2%,?,15.1µM*
Cc1ccc(C)c(N=Nc2nc3ccccc3n2C)c1,?,3.16µM*,2µM*,?,0.953µM*
